Reference: PubChem BioAssay (EPA / NIEHS)
Inconclusive results are not listed. Calls of active or inactive are those of the source. Rule for the calls, unless noted: active = hit-call score of the fitted dose curve at least 0.9, where 1 is the maximum; inconclusive = response in the unintended direction; inactive = score below 0.9.

System: not listed separately
Assay: Tanguay_ZF_120hpf_PIG_legacy: (Legacy) Oregon State University Tanguay Lab 120 Hour Post-fertilization zebrafish Assay for Pigmentation Malformation (AID 2283650)
How it was run: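 Pigment malformation recorded as a binary call at 120 hpf in zebrafish (Tropical 5D) exposed singly from 6 hpf after pronase dechorionation. Static, sealed, 28C exposure, 0.64% DMSO; mortality excludes scoring; positive-direction fit against DMSO.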
With ClC1=C(Cl)C2(Cl)C3C(Cl)C(Cl)CC3C1(Cl)C2(Cl)Cl (stereo unspecified) the outcome was “inactive”. For Cc1ccc(N)cc1N, the outcome was “inactive”. In the case of c1nc[nH]n1, the outcome is reported as “inactive”. With Nc1ccc(Cl)cc1 the outcome was “inactive”. With Cc1cccc(N)c1 the outcome was “inactive”. In the case of c1ccc2c(c1)Nc1ccccc1S2, the outcome is reported as “inactive”. In the case of COCCOCCO, the outcome is reported as “inactive”. With ClC(Cl)(Cl)c1ccccc1 the outcome was “inactive”. For CN(C)C(=O)Cl, the outcome was “inactive”.

System: not listed separately
Assay: Tanguay_ZF_120hpf_CIRC_legacy: (Legacy) Oregon State University Tanguay Lab 120 Hour Post-fertilization zebrafish Assay for Circulatory Malformation (AID 2283651)
How it was run: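 Embryos are dechorionated at 4 hpf, plated one per well at 6 hpf, then held under static exposure at 28C until 120 hpf. Malformations are recorded as binary calls; mortality excludes other endpoints.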
In the case of Cc1ccc(N)cc1N, the outcome is reported as “inactive”. With CCN(CC)c1ccccc1 the outcome was “inactive”. In the case of c1nc[nH]n1, the outcome is reported as “inactive”. For Nc1ccc(Cl)cc1, the outcome was “inactive”. In the case of Cc1cccc(N)c1, the outcome is reported as “inactive”. In the case of c1ccc2c(c1)Nc1ccccc1S2, the outcome is reported as “inactive”. With COCCOCCO the outcome was “inactive”. With ClC(Cl)(Cl)c1ccccc1 the outcome was “inactive”. With CN(C)C(=O)Cl the outcome was “inactive”.

System: not listed separately
Assay: Tanguay_ZF_120hpf_SWIM_legacy: (Legacy) Oregon State University Tanguay Lab 120 Hour Post-fertilization zebrafish Assay for Swim Bladder Malformation (AID 2283654);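 note: swim bladder malformation in each larva scored yes or no under brightfield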
How it was run: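 Scoring is binary for swim bladder defects at 120 hpf, by brightfield inspection of zebrafish larvae. Embryos were exposed singly from 6 hpf after pronase dechorionation, at 28C with 0.64% DMSO; mortality excluded scoring.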
With ClC1=C(Cl)C2(Cl)C3C(Cl)C(Cl)CC3C1(Cl)C2(Cl)Cl (stereo unspecified) the outcome was “inactive”. In the case of CCCN(CCC)c1c([N+](=O)[O-])cc(C(C)C)cc1[N+](=O)[O-], the outcome is reported as “inactive”. With Cc1ccc(N)cc1N the outcome was “inactive”. In the case of CCCCN(CCCC)N=O, the outcome is reported as “inactive”. For CCN(CC)c1ccccc1, the outcome was “inactive”. For Nc1ccc(Cl)cc1, the outcome was “inactive”. For Cc1cccc(N)c1, the outcome was “inactive”. For c1ccc2c(c1)Nc1ccccc1S2, the outcome was “inactive”. With COCCOCCO the outcome was “inactive”.

System: not listed separately
Assay: Tanguay_ZF_120hpf_TRUN_legacy: (Legacy) Oregon State University Tanguay Lab 120 Hour Post-fertilization zebrafish Assay for Truncated Body (AID 2283655)
How it was run: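 5D wild-type larvae; pronase dechorionation; static exposure 6→120 hpf, 28C; DMSO 0.64% final; 5uM trimethyltin chloride positive control. Readout: presence/absence of truncated body, analyzed relative to DMSO.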
In the case of CCCN(CCC)c1c([N+](=O)[O-])cc(C(C)C)cc1[N+](=O)[O-], the outcome is reported as “inactive”. In the case of Cc1ccc(N)cc1N, the outcome is reported as “inactive”. In the case of CCCCN(CCCC)N=O, the outcome is reported as “inactive”. For CCN(CC)c1ccccc1, the outcome was “inactive”. For Cc1cccc(N)c1, the outcome was “inactive”. In the case of COCCOCCO, the outcome is reported as “inactive”. In the case of CN(C)C(=O)Cl, the outcome is reported as “inactive”.

System: Thyroperoxidase (TPO), gene 54314
Assay: CCTE_Simmons_AUR_rTPO: CCTE's Amplex UltraRed Assay for Thyroperoxidase (TPO) Inhibition, Simmons Lab (AID 2283662);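 note: potency for loss of signal meaning inhibition of peroxidase activity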
How it was run: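 Rat thyroid microsomes (5 ug protein) with 25 uM Amplex UltraRed and 300 uM H2O2 in 200 mM phosphate buffer, 30 min at 37C in dark; fluorescence 544/590 nm. Eight concentrations, 5 nM–87.5 uM final, 0.5% DMSO, triplicate biological replicates.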
In the case of O=S(=O)(c1ccc(O)cc1)c1ccc(O)cc1, the AC50 is reported as 32 µM (active). In the case of Cc1ccc(N)cc1N, the AC50 is reported as 9.92 µM (active). For O=c1ssc(Cl)c1Cl, the AC50 was 24.5 µM (active). In the case of CCCCc1ccc(O)cc1, the AC50 is reported as 0.51 µM (active). For O=S1(=O)OCC2C(CO1)C1(Cl)C(Cl)=C(Cl)C2(Cl)C1(Cl)Cl (stereo unspecified), the AC50 was 2.41 µM (active). For Nc1ccc(Cl)cc1, the AC50 was 0.315 µM (active). With Cc1cccc(N)c1 the AC50 was 0.268 µM (active). In the case of c1ccc2c(c1)Nc1ccccc1S2, the AC50 is reported as 15 µM (active). In the case of CCCCN(CC)C(=O)SCCC, the AC50 is reported as 6.35 µM (active).

System: not listed separately
Assay: CCTE_Simmons_CellTiterGLO_HEK293T: Viability Assessment in CCTE's Assays for Thyroperoxidase (TPO) Inhibition, Simmons Lab (AID 2283665);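 for AC50: cells exposed to compound for 24 h before readout; actives reduce ATP signal below DMSO vehicle meaning cytotoxicity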
How it was run: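 Cells were seeded overnight, then exposed to an eight-point series up to 87.5 uM final for 24 hours. CellTiter-Glo reagent was added and luminescence read after 20 min, giving ATP-based viability versus DMSO.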
For Cc1ccc(N)cc1N, the outcome was “inactive”. In the case of O=c1ssc(Cl)c1Cl, the AC50 is reported as 53.8 µM (active). For CCCCc1ccc(O)cc1, the AC50 was 53.6 µM (active). With O=S1(=O)OCC2C(CO1)C1(Cl)C(Cl)=C(Cl)C2(Cl)C1(Cl)Cl (stereo unspecified) the AC50 was 28.5 µM (active). In the case of Nc1ccc(Cl)cc1, the outcome is reported as “inactive”. In the case of Cc1cccc(N)c1, the outcome is reported as “inactive”. In the case of c1ccc2c(c1)Nc1ccccc1S2, the AC50 is reported as 9.57 µM (active). For CCCCN(CC)C(=O)SCCC, the AC50 was 73.1 µM (active).

System: not listed separately
Assay: Tanguay_ZF_120hpf_TR_legacy: (Legacy) Oregon State University Tanguay Lab 120 Hour Post-fertilization zebrafish Assay for Touch Response (AID 2283667)
How it was run: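 Binary touch-response endpoint in larvae at 120 hpf after static waterborne exposure from embryo stage (28°C, 0.64% DMSO vehicle, 5 uM trimethyltin chloride as positive control); embryos dead at 24 or 120 hpf excluded; fitted as gain versus DMSO.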
In the case of ClC1=C(Cl)C2(Cl)C3C(Cl)C(Cl)CC3C1(Cl)C2(Cl)Cl (stereo unspecified), the outcome is reported as “inactive”. In the case of CCCN(CCC)c1c([N+](=O)[O-])cc(C(C)C)cc1[N+](=O)[O-], the outcome is reported as “inactive”. For Cc1ccc(N)cc1N, the outcome was “inactive”. With CCCCN(CCCC)N=O the outcome was “inactive”. In the case of CCN(CC)c1ccccc1, the outcome is reported as “inactive”. For c1nc[nH]n1, the outcome was “inactive”. With c1ccc2c(c1)Nc1ccccc1S2 the outcome was “inactive”. In the case of COCCOCCO, the outcome is reported as “inactive”. For CN(C)C(=O)Cl, the outcome was “inactive”.

System: not listed separately
Assay: CCTE_Padilla_ZF_144hpf_TERATOSCORE: (Legacy) CCTE's 144 Hour Post-fertilization zebrafish Assay Teratoscore, Padilla Lab (AID 2283679; active = hit-call score of the fitted dose curve at least 0.9, where 1 is the maximum; inactive = score below 0.9;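 for AC50: zebrafish embryos with chorions exposed by immersion from 6-8 hpf to 5 dpf with daily renewal; teratogenicity score from eye scoring of death hatching and malformations at 144 hpf; higher score means more developmental defects relative to DMSO baseline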)
How it was run: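 Larvae scored by eye at 144 hpf for death, hatching and malformations after a day in clean Hanks'. Before that, daily-renewed exposure at 80 uM (0.4% DMSO, 26C) from roughly 6-8 hpf through 5 dpf, 4 embryos per chemical.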
With ClC1=C(Cl)C2(Cl)C3C(Cl)C(Cl)CC3C1(Cl)C2(Cl)Cl (stereo unspecified) the AC50 was 9.16 µM (active). In the case of CCCN(CCC)c1c([N+](=O)[O-])cc(C(C)C)cc1[N+](=O)[O-], the AC50 is reported as 16.2 µM (active). With Cc1cccc(N)c1 the outcome was “inactive”. With c1ccc2c(c1)Nc1ccccc1S2 the AC50 was 14.2 µM (active).

System: not listed separately
Assay: STM_H9_OrnithineISnorm_perc: Stemina devTOX quickPredict H9 human embryonic stem cell (hESC)-based Assay for Ornithine (ORN) Metabolite Biomarker, Normalized (AID 2283712; active = hit-call score of the fitted dose curve at least 0.9, where 1 is the maximum; inactive = score below 0.9;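 note: ornithine released into spent medium during last day measured by mass spectrometry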)
How it was run: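 Ornithine secreted by H9 hESCs after 72h compound treatment (daily media/compound renewal) was quantified in final-day media by UPLC-HRMS. Values are isotope-standard-normalized, expressed relative to 0.1% DMSO, fitted in positive direction.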
In the case of CCCCC(CC)COP(=O)(Oc1ccccc1)Oc1ccccc1 (stereo unspecified), the outcome is reported as “inactive”. With Cc1ccc(N)cc1N the AC50 was 89.7 µM (active). For c1ccc2c(c1)Nc1ccccc1S2, the outcome was “inactive”. For COCCOCCO, the outcome was “inactive”.

System: not listed separately
Assay: STM_H9_CystineISnorm_perc: Stemina devTOX quickPredict H9 human embryonic stem cell (hESC)-based Assay for Cystine (CYSS) Metabolite Biomarker, Normalized (AID 2283713; active = hit-call score of the fitted dose curve at least 0.9, where 1 is the maximum; inactive = score below 0.9)
How it was run: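 Cells are held undifferentiated and treated for 72h, receiving fresh medium with compound every 24h. Cystine secreted during the final day is quantified by UPLC-HRMS against a labeled spike-in, then expressed relative to the DMSO vehicle median.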
For CCCCC(CC)COP(=O)(Oc1ccccc1)Oc1ccccc1 (stereo unspecified), the outcome was “inactive”. For Cc1ccc(N)cc1N, the outcome was “inactive”. In the case of c1ccc2c(c1)Nc1ccccc1S2, the outcome is reported as “inactive”. In the case of COCCOCCO, the outcome is reported as “inactive”.

System: not listed separately
Assay: STM_H9_OrnCyssISnorm_ratio: Stemina devTOX quickPredict H9 human embryonic stem cell (hESC)-based Assay for Ornithine (ORN):Cystine (CYSS) Ratio (AID 2283714)
How it was run: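 Ratio of internal-standard-normalized ornithine to cystine, measured by UPLC-HRMS in spent media from the last 24 h. H9 cells kept pluripotent, dosed 72 h with daily media and compound renewal; DMSO 0.1% serves as baseline.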
With CCCCC(CC)COP(=O)(Oc1ccccc1)Oc1ccccc1 (stereo unspecified) the outcome was “inactive”. For Cc1ccc(N)cc1N, the AC50 was 65.8 µM (active). For c1ccc2c(c1)Nc1ccccc1S2, the outcome was “inactive”. With COCCOCCO the outcome was “inactive”.

Read-out: not listed separately
Assay: CEETOX_H295R_MTT_cell_viability: Viability Assessment in the CeeTox HT-H295R MTT Assay (AID 2283718; active = hit-call score of the fitted dose curve at least 0.9, where 1 is the maximum; inactive = score below 0.9;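 for AC50: curve fitted both ways so AC50 may mark viability loss or gain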)
How it was run: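 MTT reduction (0.5 mg/ml, 4 h at 37 C; absorbance at 570 and 650 nm) gave viability as background-corrected percent change versus controls. H295R cells had 48 h forskolin (10 uM) prestimulation, then 48 h chemical exposure at 0.1% DMSO.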
For O=S(=O)(c1ccc(O)cc1)c1ccc(O)cc1, the outcome was “inactive”. For ClC(Cl)=C(c1ccc(Cl)cc1)c1ccccc1Cl, the outcome was “inactive”. With CC(C)Nc1ccc(Nc2ccccc2)cc1 the outcome was “inactive”. In the case of CCOP(=S)(OCC)SCS(=O)(=O)CC, the outcome is reported as “inactive”. For Nc1ccc([N+](=O)[O-])cc1Cl, the outcome was “inactive”. In the case of Cc1ccc(N)cc1N, the outcome is reported as “inactive”. In the case of CC(=O)c1ccc(-c2ccccc2)cc1, the outcome is reported as “inactive”. In the case of CCOC(=O)c1ccccc1N, the outcome is reported as “inactive”. In the case of CCCCOCCOP(=O)(OCCOCCCC)OCCOCCCC, the outcome is reported as “inactive”. With CCCCc1ccc(O)cc1 the outcome was “inactive”. For O=S1(=O)OCC2C(CO1)C1(Cl)C(Cl)=C(Cl)C2(Cl)C1(Cl)Cl (stereo unspecified), the outcome was “inactive”. For Nc1ccc(Cl)cc1, the outcome was “inactive”. With Cc1cccc(N)c1 the outcome was “inactive”. With COP(N)(=S)OC the outcome was “inactive”. For c1ccc2c(c1)Nc1ccccc1S2, the outcome was “inactive”. With N#Cc1c(-c2ccc(Cl)cc2)[nH]c(C(F)(F)F)c1Br the AC50 was 0.289 µM (active). In the case of Oc1ccc(I)cc1, the outcome is reported as “inactive”. For CO/N=C(/C(=O)OC)c1ccccc1COc1ccccc1C, the AC50 was 5.04 µM (active). For CCOP(=S)(NC(C)C)Oc1ccccc1C(=O)OC(C)C (stereo unspecified), the outcome was “inactive”. In the case of CCOP(=S)(OCC)SCn1nnc2ccccc2c1=O, the outcome is reported as “inactive”.
